Among the data in PubChem BioAssay (NCI) are growth inhibition values, retold here.

Compounds without any hit were thinned out: in the full panel of roughly 79,000, 15% have a hit. A number with no mark means an inactive call. The source made the active and inactive calls. Rule as the data show it: active = growth inhibition above about 70%; inactive = the rest.

The nature of assay [1]: NCI Yeast Anticancer Drug Screen. Data for the rad50 strain (AID 155).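 Also: 0% = growth of vehicle-only cultures of the same strain.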 The conditions noted are these: S. cerevisiae rad50 strain growth inhibition; at 50.0 µM; hits give high values. The gist of the method:
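Vehicle-treated cultures provide the reference for the growth inhibition reported for compound-exposed, repair-deficient yeast.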

Assay [2] can be described thus: NCI Yeast Anticancer Drug Screen. Data for the mec2-1 strain (AID 157). The following applies: S. cerevisiae mec2-1 strain, at 50.0 µM, hits give high values. In short, it runs like this: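 Compounds were applied to mec2-1 yeast cells. Their growth was then compared with that of vehicle-treated cultures to give growth inhibition.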
A short description of assay [3]: NCI Yeast Anticancer Drug Screen. Data for the sgs1 mgt1 strain (AID 161).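 Also: 0% = growth of cultures given vehicle only.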 The conditions noted are these: S. cerevisiae sgs1 mgt1 strain, at 50.0 µM, hits give high values. The gist of the method: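 Percent growth inhibition was derived by comparing compound-exposed mutant yeast with vehicle-exposed cultures. The strain carries alterations in DNA damage repair.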

Assay [4] is described as follows: NCI Yeast Anticancer Drug Screen. Data for the cln2 rad14 strain (AID 165).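 Also: 0% = growth equal to vehicle treated cultures.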 The conditions noted are these: S. cerevisiae cln2 rad14 strain, at 50.0 µM, hits give high values. The gist of the method: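 Strain: cln2 rad14 yeast, altered in cell cycle control and DNA damage repair. Read-out: growth inhibition vs vehicle.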
A short description of assay [5]: NCI Yeast Anticancer Drug Screen. Data for the bub3 strain (AID 167). The following applies: S. cerevisiae bub3 mutant strain, at 50.0 µM, hits give high values. In short, it runs like this:
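Mutant yeast screening strain plus compound; vehicle-treated cultures serve as the 0% inhibition reference.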

Assay [6] in a line: NCI Yeast Anticancer Drug Screen. Data for the mlh1 rad18 strain (AID 175). The following applies: S. cerevisiae mlh1 rad18 strain growth inhibition; at 50.0 µM; hits give high values. The gist of the method: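 A repair-deficient yeast strain is exposed to test compound, and growth is scored relative to vehicle-treated controls.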

For `CC(C)(C)[CH2][Sn]([Cl])([CH2]C(C)(C)C)[CH2]C(C)(C)C`, the growth inhibition in assay [1] was 99% (active); in assay [2] it was 99.3% (active); in assay [3] it was 21.8%; in assay [4], 99% (active); in assay [5], 99.2% (active); in assay [6] it was 99% (active).

As for `O=C(COc1ccccc1Cl)Nc1ccc[n+](Cc2ccc(S(=O)(=O)F)cc2)c1`, the growth inhibition is -20.9% in assay [1]; -21.2% in assay [2]; 2.9% in assay [3]; -42.2% in assay [4]; -3.15% in assay [5]; -0.7% in assay [6].

Turning to `C[CH2][Sn]([CH2]C)([S]c1nc(O)cc(=O)[nH]1)[S]c1nc(O)cc(=O)[nH]1`, the growth inhibition in assay [1] is 32.5%; in assay [2] it was 41.9%; in assay [3] it was -18.1%; in assay [4] it was 7.9%; in assay [5], 21.9%; in assay [6], 25.1%.

Regarding `Clc1cc2nncc(N3CC3)c2cc1Cl`, the growth inhibition in assay [1] is -3.25%; in assay [2], -24.4%; in assay [3], -3.75%; in assay [4] it was 9.95%; in assay [5] it was -7.8%; in assay [6], -21.4%.

Turning to `c1ccc(-c2csc3[nH]c4ccccc4[n+]23)cc1`, the growth inhibition is 19.4% in assay [1]; 5.6% in assay [2]; 8.35% in assay [3]; 5.7% in assay [4]; 5.25% in assay [5]; 6.35% in assay [6].

`Cc1ccc(N[N+](=O)[O-])nc1`: the growth inhibition was -7.25% in assay [1]; 8.55% in assay [2]; -1.15% in assay [3]; -10.2% in assay [4]; -3.15% in assay [5]; 14% in assay [6].

For the compound `C[Si](C)(C)CS(=O)[O-].[C-]#[O+].[C-]#[O+].[Fe+6].[c-]1[c-][c-][cH-][c-]1`, the growth inhibition was 0.1% in assay [1]; 8.8% in assay [2]; 20.7% in assay [3]; -12.2% in assay [4]; -3.85% in assay [5]; 6.65% in assay [6].

Turning to `[C-]#[O+].[C-]#[O+].[C-]#[O+].[C-]#[O+].[C-]#[O+].[C-]#[O+].[C-]#[O+].[C-]#[O+].[C-]#[O+].[CH2-]C.[Co].[Co].[Co]`, the growth inhibition is 25.6% in assay [1]; 9.9% in assay [2]; 19.1% in assay [3]; -2.3% in assay [4]; 24.2% in assay [5]; 33.8% in assay [6].

With `COP(=O)(OC)C1(c2ccccc2)C2C3CCC(C3)C21` (stereo not given), the growth inhibition in assay [1] was 1.75%; in assay [2] it was 21.7%; in assay [3] it was 2.65%; in assay [4], -7%; in assay [5], 14.8%; in assay [6] it was 17.8%.

`CC(NC(=O)c1ccccc1)N(C)[N+](=O)[O-]` (stereo not given): the growth inhibition in assay [1] is -3.7%; in assay [2], 4%; in assay [3], 2.5%; in assay [4], -13.4%; in assay [5], 5.45%; in assay [6], -5.55%.

For the compound `c1ccc(-c2ccc[n+](CC[n+]3cccc(-c4ccccn4)c3)c2)nc1`, the growth inhibition in assay [1] was 0.3%; in assay [2] it was -9.4%; in assay [3] it was -25.4%; in assay [4], -11.4%; in assay [5], -0.1%; in assay [6], 8.45%.

In the case of `CCOP(=O)(OCC)C(C)(C)OC(=O)NC#N`, the growth inhibition in assay [1] was -24.2%; in assay [2], -63.5%; in assay [3], -36.2%; in assay [4], -8.85%; in assay [5], -13.6%; in assay [6], -28.8%.

With `NC1=Nc2ccccc2Sc2ccccc21`, the growth inhibition in assay [1] is -19.2%; in assay [2], -38.8%; in assay [3], -44.5%; in assay [4], 2.5%; in assay [5] it was -23.5%; in assay [6] it was -33.8%.

For the compound `COc1ccc(CCN)c(OC)c1`, the growth inhibition was -11.2% in assay [1]; 2.8% in assay [2]; -3.5% in assay [3]; -13.1% in assay [4]; -8.25% in assay [5]; -35.1% in assay [6].

Turning to `CSC(SC)=C(C(=O)O)P(=O)(O)O`, the growth inhibition in assay [1] is -32.4%; in assay [2], -3.05%; in assay [3], -8.2%; in assay [4], 19.1%; in assay [5] it was -9.8%; in assay [6], -16.6%.

`COC1=CC=C2[C@@H]3Cc4ccc(OC)c5c4[C@]2(CCN3CCCl)C1O5` (stereo not given in full): the growth inhibition was 27% in assay [1]; -5.35% in assay [2]; 4.75% in assay [3]; 8.2% in assay [4]; 6.85% in assay [5]; 10.6% in assay [6].

Regarding `COc1cc(C2c3cc4c(cc3OC3(OC)COC(=O)C23)OCO4)cc(OC)c1OC(C)=O` (stereo not given), the growth inhibition in assay [1] was -8.95%; in assay [2] it was 0.45%; in assay [3], -2.05%; in assay [4], -6.9%; in assay [5] it was -24.6%; in assay [6], 8.1%.

Turning to `CCc1cc[c]([Sb](=[O])([OH])[OH])cc1`, the growth inhibition is 3.5% in assay [1]; -7.15% in assay [2]; 9.1% in assay [3]; 22.5% in assay [4]; 4.1% in assay [5]; 3.2% in assay [6].

Regarding `CCOC(OCC)/C(=C\N(C)C)N=C(C#N)C#N`, the growth inhibition is 0.95% in assay [1]; -2.4% in assay [2]; 5.35% in assay [3]; -35.4% in assay [4]; 3.25% in assay [5]; -2.05% in assay [6].

On to `C/C(CC(C)(C)N1CC1)=N\N`, for which the growth inhibition in assay [1] was -19.7%; in assay [2], -12.8%; in assay [3] it was -7.75%; in assay [4], -20.1%; in assay [5], -7.95%; in assay [6], -8.95%.
